Laboratory results: PubChem BioAssay AID651965 (National Center for Advancing Translational Sciences (NCATS), 2013)
About 6,400 (1.9%) of roughly 340,000 compounds were called active. Not shown: some 4% with an inconclusive outcome. For the sample, actives were picked, then their nearest neighbours and some compounds at random. Unmarked numbers belong to inactive results. The call rests on the fitted dose curve; in most records, active means well fitted falling curve with a large enough effect; inconclusive means small, poorly fitted or top-dose-only effect; inactive means no such curve, though single readings can be large or run the other way.

Each molecule was assayed against ATP-dependent Clp protease proteolytic subunit (Bacillus subtilis (strain 168)) (UniProt P80244) (assay: qHTS Assay for Activators of ClpP). Conditions: purified B. subtilis ClpP, FRET peptide cleavage, 20 min; series mostly up to 57.5 µM; activity change, negative = active: at the top concentration.
ATP-dependent Clp protease proteolytic subunit (Bacillus subtilis (strain 168)), sequence (P80244 whole entry, looked up): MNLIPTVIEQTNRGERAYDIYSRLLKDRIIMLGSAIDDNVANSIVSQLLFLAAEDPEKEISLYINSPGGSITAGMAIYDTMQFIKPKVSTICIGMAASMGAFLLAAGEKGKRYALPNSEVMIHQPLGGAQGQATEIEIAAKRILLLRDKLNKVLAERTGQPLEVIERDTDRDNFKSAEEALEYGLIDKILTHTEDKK
In short: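 Purified B. subtilis ClpP, 10 microg/mL final in Tris/HCl pH8 with KCl, BSA, glycerol and Tween-20, cleaved an Abz/nitrotyrosine-quenched decapeptide. Fluorescence (ex 320, em 430) was read at 0 and 20 min at room temperature. Delta was normalized to 5.8 microM ADEP and DMSO/no-enzyme controls.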
Further: the source files actives as falling curves though it sought activators and does not explain the sign; nearly all actives have a fitted effect of over 65% in size.
Potency means the concentration at half of the fitted maximal effect.

**Q.** How did the “activity change, negative = active” value turn out when Cc1cccc(C)c1NC(=O)C(c1cccc(F)c1)N1CCN(C)CC1 (stereo not given) was run?
**A.** -0.808%

**Q.** CCN(C(=O)COc1cccnc1[N+](=O)[O-])C1CCS(=O)(=O)C1 (stereo not given) was tested. Which Potency did it give?
**A.** 28.2 µM (active)

**Q.** COc1ccccc1-c1sc2ccccc2c1C#CC1(O)CCCCC1 was tested. Which “activity change, negative = active” value did it give?
**A.** -0.0591%

**Q.** CC(=O)C[C@@H]1OC[C@H](CO)N1S(=O)(=O)c1ccc(C)cc1 was tested. Which “activity change, negative = active” value did it give?
**A.** 0.114%

**Q.** How did the “activity change, negative = active” value turn out when CC(C)c1cc(Cn2c3ccccc3c(=O)n2C(C)Cn2cc(C3CC3)nn2)on1 (stereo not given) was run?
**A.** 4.78%

**Q.** With Cc1cc(C)n2c(Nc3c(C)cccc3C)c(CCc3ccccc3)nc2n1 as the molecule, how does the “activity change, negative = active” value read?
**A.** -7.95%

**Q.** How did the “activity change, negative = active” value turn out when O=C(CCC1N=C2c3ccccc3N=C(SCc3ccccc3F)N2C1=O)NCCc1ccccc1 (stereo not given) was run?
**A.** 4.35%

**Q.** How did the “activity change, negative = active” value turn out when CCOC(=O)C(Cc1ccc(N)cc1)N1C(=O)c2ccccc2C1=O (stereo not given) was run?
**A.** 0.524%

**Q.** For COc1ccc(-c2cn3ccc(C)cc3n2)cc1, which “activity change, negative = active” value is on record?
**A.** 4.16%

**Q.** Which “activity change, negative = active” value does the source give for Cc1ccc(S(=O)(=O)NN=C2CC(C)(C)CC(=O)C2(C)C)cc1 here?
**A.** -0.103%

**Q.** For COC(=O)Cn1c(=NC(=O)c2cc(OC)c(OC)c(OC)c2)sc2cc(OC)ccc21, which Potency is on record?
**A.** 2.82 µM (active)

**Q.** CCC(C)(C)NC(=O)/C=C/c1cc(OC)c(OC)c(S(=O)(=O)N2CCc3ccccc32)c1 was tested. Which “activity change, negative = active” value did it give?
**A.** 1.65%

**Q.** How did the Potency turn out when CN(CCc1ccccn1)S(=O)(=O)c1ccc2c3c(cccc13)C(=O)N2 was run?
**A.** 25.1 µM (active)

**Q.** For Cc1ccc(C)c(C(O)c2ncc(-c3cccc4ccccc34)[nH]2)c1 (stereo not given), which “activity change, negative = active” value is on record?
**A.** 4.92%

**Q.** For CN1CCN(S(=O)(=O)c2ccc(N3CCN(c4ccccc4O)CC3)c([N+](=O)[O-])c2)CC1, which “activity change, negative = active” value is on record?
**A.** -2.66%

**Q.** For CC1(C)CC(=O)c2cc(C(=O)NCc3ccccc3)c(=O)[nH]c2C1, which “activity change, negative = active” value is on record?
**A.** -8.46%

**Q.** For COCCCNC(=O)c1ccc(-c2c(C)noc2C)c2ccoc12, which “activity change, negative = active” value is on record?
**A.** -22.5%

**Q.** O=[N+]([O-])c1ccc(N/N=C2/CCCCC2c2ccccn2)c([N+](=O)[O-])c1 (stereo not given) was tested. Which “activity change, negative = active” value did it give?
**A.** -1.38%

**Q.** O=C(NCc1cccnc1)c1cc(C2CCCN(C(=O)C3CCCCC3)C2)on1 (stereo not given) was tested. Which “activity change, negative = active” value did it give?
**A.** -0.544%

**Q.** For COc1cc(N)c(Cl)cc1C(=O)OCC(=O)c1ccc2c(c1)NC(=O)CO2, which Potency is on record?
**A.** 14.1 µM (active)

**Q.** With COC(=O)[C@@]12C[C@@H](CC(=O)N3CCCCC3)C(=O)N(Cc3ccc4c(c3)OCO4)C1=CCC(C)(C)C2 as the molecule, how does the “activity change, negative = active” value read?
**A.** 0.0879%

**Q.** O=C(NCc1cccnc1)c1cn(-c2ccccc2)nc1-c1cccs1 was tested. Which “activity change, negative = active” value did it give?
**A.** -27.6%

**Q.** CCc1nc2c(OCCc3cccc(OC)c3)cccn2c1N(C)C(=O)c1ccc(C)cc1 was tested. Which “activity change, negative = active” value did it give?
**A.** -1.31%

**Q.** With CC(=O)c1c(C)[nH]c(C(=O)COc2ccc3c(C)cc(=O)oc3c2)c1C as the molecule, how does the “activity change, negative = active” value read?
**A.** -6.06%

**Q.** How did the “activity change, negative = active” value turn out when O=C1NC[C@H](CCCCN2CCN(CCc3ccccc3)C(=O)C2=O)N(CC2CCCCC2)C1=O was run?
**A.** -1.02%

**Q.** How did the “activity change, negative = active” value turn out when C#Cc1ccc(NC(=O)C2(C)CCN2C(=O)Cc2ccc(-c3ccccc3)cc2)cc1 (stereo not given) was run?
**A.** 0.114%

**Q.** For O=C1NC[C@H](Cc2ccc(O)cc2)N(C[C@@H]2CCCN2C[C@H](Cc2ccccc2)N2C[C@H](Cc3ccccc3)N(CC3CCCCC3)C(=O)C2=O)C1=O, which “activity change, negative = active” value is on record?
**A.** -3.68%

**Q.** With COc1ccc(NC(=O)C2(C)Cc3c(-c4ccc(C(N)=O)cc4)ccnc3O2)cc1 (stereo not given) as the molecule, how does the “activity change, negative = active” value read?
**A.** -2.25%

**Q.** For Cc1ccc(C(=O)NC(=S)NCCN2CCOCC2)cc1, which Potency is on record?
**A.** 28.2 µM (active)

**Q.** How did the “activity change, negative = active” value turn out when CCOC(=O)c1cc2cc3ccccc3cc2oc1=O was run?
**A.** 1.97%

**Q.** CC1(C)CC(=O)C2=C(C1)Nc1cc(C(=O)c3ccccc3)ccc1NC2c1ccccn1 (stereo not given) was tested. Which “activity change, negative = active” value did it give?
**A.** -1.17%

**Q.** For Cc1ccc(-n2ncc(C(=O)NC3CC3)c2C2CCN(C(=O)OC(C)(C)C)CC2)c(C)c1, which “activity change, negative = active” value is on record?
**A.** 1.33%

**Q.** How did the “activity change, negative = active” value turn out when COC(=O)[C@]12CCCCC=C1N(CCC1=CCCCC1)C(=O)[C@H](CC(=O)N1CCSCC1)C2 was run?
**A.** 3.9%

**Q.** For COc1nc(-c2ccc(Cl)cc2)ccc1-c1noc(-c2cccs2)n1, which Potency is on record?
**A.** 14.1 µM (active)

**Q.** CC(C)OCCCNc1ncnc2c1[nH]c1ccc(F)cc12 was tested. Which Potency did it give?
**A.** 15.8 µM (active)

**Q.** For CC(C)(C)OC(=O)c1c(N)n(CCCN2CCCC2=O)c2nc3ccccc3nc12, which “activity change, negative = active” value is on record?
**A.** 38.4%

**Q.** For Nc1ncnc2c1ncn2[C@@H]1O[C@H](C(=O)NCC(F)(F)F)[C@@H](O)[C@H]1O, which “activity change, negative = active” value is on record?
**A.** 1.54%

**Q.** Which “activity change, negative = active” value does the source give for Cc1cc(Cl)ccc1C(=O)C1CCCN(C(=O)c2ccc3c(c2)OCO3)C1 (stereo not given) here?
**A.** -3.31%

**Q.** How did the “activity change, negative = active” value turn out when COc1ccc(CCNC(=O)COc2ccc3c(c2)OCO3)cc1 was run?
**A.** -0.812%

**Q.** How did the Potency turn out when CCCOC(=O)Cc1c(O)c2ccccc2[nH]c1=O was run?
**A.** 25.1 µM (active)

**Q.** Cc1cc(C)cc(OCC(=O)NNC(=O)c2cc3ccccc3oc2=O)c1 was tested. Which “activity change, negative = active” value did it give?
**A.** -8.32%

**Q.** How did the Potency turn out when COc1ccc(-c2c(C)nn3c(N4CCC(C(=O)NCCC(C)C)CC4)cc(C)nc23)cc1OC was run?
**A.** inactive

**Q.** Which “activity change, negative = active” value does the source give for COCCCNC(=O)Cn1cc(C(=O)C2CC2)c2ccccc21 here?
**A.** 0.52%

**Q.** With O=C(COC(=O)c1ccc(F)cc1)Nc1ccc2c(c1)OCO2 as the molecule, how does the “activity change, negative = active” value read?
**A.** -1.94%

**Q.** CCOC(=O)c1cc2c(n(-c3ccc(C)cc3)c1=O)CCCC2=O was tested. Which Potency did it give?
**A.** 31.6 µM (active)

**Q.** How did the “activity change, negative = active” value turn out when CN(C(=N)N)c1ccc(/C=C2\C=Cc3ccccc32)cc1 was run?
**A.** 0.827%

**Q.** Cc1nc2sccn2c(=O)c1S(=O)(=O)NCCc1ccccc1 was tested. Which “activity change, negative = active” value did it give?
**A.** 4.27%

**Q.** How did the “activity change, negative = active” value turn out when COc1ccc(-n2c(-c3ccc(Cl)cc3)n[nH]c2=S)c(OC)c1 was run?
**A.** -16.5%

**Q.** How did the Potency turn out when Cc1nc2ccccc2cc1O was run?
**A.** 3.55 µM (active)

**Q.** With Cc1ccc2[nH]c3c(=O)n(Cc4ccccn4)cnc3c2c1 as the molecule, how does the Potency read?
**A.** 31.6 µM (active)
